D2 ag-1: agonists of human D2 dopamine receptor; P14416; HEK293 T-REx D2 cells, calcium flux agonist mode; activation, % at 2 µM; 340,000 tested, 0.53% active; AID 485358;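 active means activation over 3 SD above normal in the single-dose calcium agonist read, cut at about 30% in these data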; further: 0% is about no effect
Target sequence (P14416 whole entry, looked up): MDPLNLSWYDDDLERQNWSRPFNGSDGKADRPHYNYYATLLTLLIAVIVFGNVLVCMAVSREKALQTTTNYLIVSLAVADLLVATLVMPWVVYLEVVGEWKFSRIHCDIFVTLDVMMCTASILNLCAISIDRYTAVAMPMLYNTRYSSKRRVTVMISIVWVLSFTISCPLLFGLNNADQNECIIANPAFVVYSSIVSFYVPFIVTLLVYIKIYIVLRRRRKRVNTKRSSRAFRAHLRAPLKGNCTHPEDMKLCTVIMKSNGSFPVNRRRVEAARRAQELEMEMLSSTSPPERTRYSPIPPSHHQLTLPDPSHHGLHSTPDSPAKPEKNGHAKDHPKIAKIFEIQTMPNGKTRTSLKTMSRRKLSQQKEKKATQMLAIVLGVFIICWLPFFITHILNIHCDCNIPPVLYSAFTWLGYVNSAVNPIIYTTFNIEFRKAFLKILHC
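Calcium-flux readout, 1 cycle/sec over 180 s following compound pin transfer, in inducible HEK293 Trex D2 cells (force-coupled); dopamine controls included. Positive calcium responses during this window marked compounds as potential agonists.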
D2 antag: antagonizes the human D2 dopamine receptor | inhibition, % at 10 µM | 340,000 tested, 2% active | HEK293 TREx D2 cells, calcium flux, dopamine EC80; in the data active means inhibition above about 30%; inactive means below that, where a call was filed; further: 0% is about no effect
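Measurement of antagonist activity uses fluorescent calcium dye in inducible HEK293 T-REx D2 cells: 10 s baseline, compound addition with 180 s read, EC80 dopamine addition with a further 180 s read.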
D2 PAM-1: positive allosteric modulators of human D2 dopamine receptor; HEK293 T-REx D2, calcium flux, EC20 dopamine potentiation; potentiation, % at 10 µM; 340,000 tested, 0.34% active; AID 485347;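 active means potentiation over 3 SD above the plate norm, cut at about 30% in these data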; further: 0% is about no effect
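Calcium flux readout, no-wash dye, 1 read/s. Inducible HEK293 Trex D2 line, overnight 30 C. Compound alone 180 s (agonist flags), then EC20 dopamine, another 180 s to score potentiation.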
D2 ag-2: agonists of human D2 dopamine receptor (beta-arrestin) | P14416 | 360,000 tested, 0.084% active | activation, % (no concentration beside the values) | DiscoveRx PathHunter D2 beta-arrestin, luminescence, 90 min; 100% = 57 uM dopamine signal; in the data active means activation above about 40%; inconclusive means between about 15% and that limit
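Agonist mode: compounds alone added to overnight-plated D2 PathHunter cells for 90 min at 37 C, with 57 uM final dopamine (EC100) defining full response. Beta-arrestin recruitment detected by chemiluminescent reagent, read after 1 h at ambient temperature.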
D2 PAM-2: human D2 receptor positive allosteric modulation; 360,000 tested, 0.23% active; potentiation, % (no concentration beside the values); DiscoveRx D2 beta-arrestin cells, luminescence, 90 min; 100% = 57 uM dopamine signal; P14416; in the data active means potentiation above about 50%; inconclusive means mostly about 30% to 49%
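PathHunter beta-arrestin assay in DiscoveRx D2 cells. Compounds were added with an EC20 of dopamine (50 nM final) for 90 min at 37 deg C. Luminescence was read 1 h after detection reagent, with 57 uM dopamine as the EC100 control.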
Numbers without * were called inactive; ? = inconclusive; . = no result shown. An excerpt weighted towards active compounds, which were near 2.4% of everything screened.

SMILES	D2 ag-1	D2 antag	D2 PAM-1	D2 ag-2	D2 PAM-2
COc1ccc(NC(=O)CSc2nc(-c3ccc(F)cc3)c3cccc(C)c3n2)cc1	1	.	2	.	.
Cc1ccc(NC(=O)CN2C(=O)c3ccccc3C2=O)nc1	0	-8	-6	-7	-6
CCOc1nc(NCCO)nc(NCCC2=CCCCC2)n1	0	-15	49*	-2	-5
CC(=O)N1CCCC1c1nc2ccccc2n1Cc1ccccc1Cl (stereo not given)	3	.	0	.	.
Cc1ccc(NC(=O)CSc2nc(-c3ccccc3Cl)nc3cc(=O)[nH]n23)c(C)c1	0	.	-1	.	.
CC1CC(C)CN(CCCNC(=O)Cn2ncc3c(=O)oc4ccccc4c32)C1 (stereo not given)	1	4	-6	-9	-11
Clc1cccc(Nc2ncnc3ccc(Br)cc23)c1	0	-7	7	1	-14
Cc1c(NC(=O)c2cccnc2Cl)c(=O)n(-c2ccccc2)n1C	0	36*	-8	-5	-6
COc1cccc(/C=N/N2C(=O)CSC2=S)c1O	0	10	-2	5	-2
Cc1cc(C(=O)NNC(=S)NC(C)c2ccccc2)c2ccccc2n1 (stereo not given)	-1	45*	5	-13	-41
O=C(O)c1ccc(NS(=O)(=O)c2ccc(N3C(=O)CCC3=O)cc2)cc1	-1	39*	-16	-6	-8
COc1ccccc1C(=O)N1CCN(Cc2nc3cc([N+](=O)[O-])ccc3n2C)CC1	0	36*	-4	-4	-10
COC(=O)C1=C(C)NC2=C(C1c1ccc(O)cc1)S(=O)(=O)c1ccccc12 (stereo not given)	0	-4	-16	-5	-13
Cc1ccc(S(=O)(=O)N2CCN(C(=O)C(C)Cn3nc(C)c(C)c3C)CC2)cc1 (stereo not given)	1	11	-7	-1	2
COc1ccccc1CNCC(=O)Nc1ccc(N2CCOCC2)cc1	33*	3	-14	-1	-4
O=c1cc(N2CCOCC2)[nH]c(=O)n1-c1ccc(Cl)cc1	0	41*	-4	-3	-12
Brc1ccc(Oc2nnnn2-c2ccccc2)cc1	-3	45*	-8	-30	-7
COc1ccc([C@H]2[C@H](C(=O)C(C)(C)C)N3N=Cc4ccccc4C3[C@]23N=C(c2ccccc2)OC3=O)cc1OC (stereo not given in full)	1	24	-1	7	58*
C=CCNCCOCCSc1ccc(Cl)cc1	0	32*	-20	6	-28
CN(CCOc1ccc(Cl)cc1)CC(O)c1ccccc1 (stereo not given)	-1	-17	3	-2	-17
CCNC(=O)c1ccccc1SCc1ccccc1	-1	14	10	3	0
O=C(NCc1cccnc1)c1ccc(-c2cc(Cl)ccc2Cl)o1	-1	50*	-20	-6	-6
Cc1nn(C(C)C(=O)NCc2cccc(F)c2)c(=O)c2c1sc1ccccc12 (stereo not given)	0	.	.	.	.
CCOC(=O)c1c(C)oc2c1c(C(c1ccccc1)N1CCOCC1)c(O)c1ccccc12 (stereo not given)	-2	57*	-3	-2	?
CCNc1c(NC(=O)c2cc(OCC)c(OCC)c(OCC)c2)c(=O)oc2ccccc12	-3	.	3	.	.
SMILES	D2 ag-1	D2 antag	D2 PAM-1	D2 ag-2	D2 PAM-2
C[C@H](CS)C(=O)N1CCC[C@H]1C(=O)O	1	30*	13	2	-6
O=C(NCC1CCN(Cc2cccc(F)c2)CC1)c1cc2ccc3cccnc3c2[nH]1	.	.	2	.	.
COc1ccc(OC)c(NC(=O)[C@H](CSCc2ccccc2)N2Cc3ccccc3C2=O)c1	0	.	-1	.	.
C/C=C(/C)C(=O)Nc1cccc(C2=NOC3(C2)C[C@@H](C(N)=O)N(C(=O)CC(c2ccccc2)c2ccccc2)C3)c1 (stereo not given in full)	1	32*	37*	-2	-4
CCOC(=O)CN(C(=O)CSc1nnc2c(n1)[nH]c1c(C)cc(C)cc12)c1ccccc1	1	61*	-22	.	.
NC(=O)C1CCCNC1 (stereo not given)	2	47*	-12	0	1
CSc1ncc(C(=O)NCc2ccc(C)cc2)c(-c2ccccc2)n1	0	.	3	.	.
Cc1ccc(C(=O)NCCc2nnc3ccc(SCC(=O)Nc4c(C)cc(C)cc4C)nn23)cc1	0	-6	-1	-8	-16
COc1cccc(-n2cc(CN(C)C(=O)C3CCC(=O)N(C4CC4)C3)cn2)c1 (stereo not given)	.	.	.	-3	-7
CCOC(=O)CNC(=O)CSc1ncnc2c1cnn2-c1ccc(C)cc1	0	5	-5	1	-3
CCOC(=O)C1C(=O)NC(c2ccccc2)=NC1c1cccc(Br)c1 (stereo not given)	0	55*	8	-1	-2
CCC(=O)N1c2ccccc2CC1C(=O)NCCc1ccc(OC)cc1OC (stereo not given)	1	.	0	.	.
CC(C)c1nnc(NC(=O)CCC(=O)Nc2ccc(F)cc2)s1	0	-13	-8	-8	-23
CCN=c1scc(C)n1/N=C/c1cc(Br)c(O)c(Br)c1	0	-18	-4	-2	-1
COc1ccc(N2CCN(C(=O)CCNS(=O)(=O)c3ccc(Br)s3)CC2)cc1	1	3	86*	-1	-6
CC1CC(C)CN(c2ccc(-n3cnnn3)cc2[N+](=O)[O-])C1 (stereo not given)	0	-4	1	-7	2
CN1CCN(CCCN2c3ccccc3Sc3ccc(S(=O)(=O)N(C)C)cc32)CC1	1	82*	-23	-6	-37
CCOC(=O)c1cnn(Cc2cccc(Cl)c2)c1C	-2	56*	3	-2	-11
CCC1CCc2sc(C(=O)NC3CCN(Cc4ccccc4)CC3)cc2C1 (stereo not given)	1	77*	-2	-2	-35
Cc1ccc(CN2CCCn3nc(C(=O)NCC(C)c4ccccc4)cc3C2=O)cc1 (stereo not given)	1	.	9	.	.
CCc1ccc(N2CC(C(=O)Nc3nc4ccc(S(C)(=O)=O)cc4s3)CC2=O)cc1 (stereo not given)	0	37*	-11	-2	-3
COc1cc(/C=N/N2C(=O)CSC2=S)cc(Br)c1O	11	44*	-4	-1	0
Cn1c(=O)c(=O)n(C)c2cc([N+](=O)[O-])c([N+](=O)[O-])cc21	2	14	7	?	54*
CN1CCN(c2ccc(NS(=O)(=O)c3ccc(Cl)cc3)cn2)CC1	-1	33*	-5	-2	-8
COC(=O)c1ccc(C(=O)OC)c(NC(=O)c2cnn3c(C(F)F)cc(-c4ccccc4)nc23)c1	-1	.	-3	.	.
N#CC1(NC(=O)COC(=O)C2=COCCO2)CCCCC1	0	50*	3	-5	-4
Cn1c(C(=O)N2CCC(C(=O)N3CCN(Cc4ccc5c(c4)OCO5)CC3)CC2)cc2sccc21	5	-13	10	-2	-4
CCOc1ccccc1NC(=O)CSc1nc2ccccc2c2nc(CCn3cncc3C)nn12	0	.	14	.	.
COc1ccc(-n2c(N)c(-c3nc4ccccc4n3C)sc2=S)cc1	0	34*	-5	-3	3
